In PubChem BioAssay AID1117273 (Broad Institute, 2014):
A number with no mark means an inactive call. How the calls were made is not given here.

Experiment: inhibitors of orthopox early gene expression, dose response, cell-based, single fluorophore reporter, dry powder (AID 1117273)
Settings: orthopoxvirus-infected cells, early gene fluorescent reporter; at 10 µM; hits give high values

Point of comparison: Cc1cccc(-c2ccc(CN(C)C[C@@H]3Oc4cc(C#C[C@@H](C)O)ccc4S(=O)(=O)N([C@@H](C)CO)C[C@@H]3C)cc2)c1, inhibition 48%. Against it:
- Cc1ccc(-c2ccc(CN(C)C[C@@H]3Oc4cc(C#C[C@@H](C)O)ccc4S(=O)(=O)N([C@@H](C)CO)C[C@@H]3C)cc2)cc1 — lower, 32.5%
- C[C@@H](O)C#Cc1ccc2c(c1)O[C@@H](CN(C)Cc1ccc(-c3ccc(Cl)cc3)cc1)[C@@H](C)CN([C@@H](C)CO)S2(=O)=O — lower, 17.2%
- C[C@@H](O)C#Cc1ccc2c(c1)O[C@@H](CN(C)Cc1ccc(-c3cccc(Cl)c3)cc1)[C@@H](C)CN([C@@H](C)CO)S2(=O)=O — higher, 48.5%
- COc1ccccc1-c1ccc(CN(C)C[C@@H]2Oc3cc(C#C[C@@H](C)O)ccc3S(=O)(=O)N([C@@H](C)CO)C[C@@H]2C)cc1 — lower, -12.9%
- C[C@@H](O)C#Cc1ccc2c(c1)O[C@@H](CN(C)Cc1ccc(-c3ccccc3Cl)cc1)[C@@H](C)CN([C@@H](C)CO)S2(=O)=O — higher, 59.3%
- Cc1ccccc1-c1ccc(CN(C)C[C@@H]2Oc3cc(C#C[C@@H](C)O)ccc3S(=O)(=O)N([C@@H](C)CO)C[C@@H]2C)cc1 — higher, 63.3%
